# Hits are enriched below; roughly 2.4% of the tested compounds scored in any of these assays.
# Pol iota inh = inhibitors of human DNA polymerase iota; Pol iota fluorescent replication assay, 10 min; Potency, µM (series often up to 115 µM), for inactives: at the top dose activity, negative = inhibition, usual class: inhibitors; actives 1% (n = 390,000)
#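 Fluorescent replication assay read twice, at 0 min and 10 min after adding 50 nM (final) substrate. Enzyme (10 nM) and compounds were first incubated 15 min at room temperature; enzyme-free buffer wells were negative controls.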
# GLS inh = inhibitors of human glutaminase (GLS); Potency, µM (doses to about 45.5 µM), for inactives: at the highest dose activity change, negative = inhibition, hits mostly inhibitors; GLS enzymatic activity, qHTS titration; O94925; actives 0.21% (n = 410,000); AID 624170; note: % is set by controls: 0 for no effect and ±100 for the full control effect
# Target sequence (O94925 whole entry, looked up): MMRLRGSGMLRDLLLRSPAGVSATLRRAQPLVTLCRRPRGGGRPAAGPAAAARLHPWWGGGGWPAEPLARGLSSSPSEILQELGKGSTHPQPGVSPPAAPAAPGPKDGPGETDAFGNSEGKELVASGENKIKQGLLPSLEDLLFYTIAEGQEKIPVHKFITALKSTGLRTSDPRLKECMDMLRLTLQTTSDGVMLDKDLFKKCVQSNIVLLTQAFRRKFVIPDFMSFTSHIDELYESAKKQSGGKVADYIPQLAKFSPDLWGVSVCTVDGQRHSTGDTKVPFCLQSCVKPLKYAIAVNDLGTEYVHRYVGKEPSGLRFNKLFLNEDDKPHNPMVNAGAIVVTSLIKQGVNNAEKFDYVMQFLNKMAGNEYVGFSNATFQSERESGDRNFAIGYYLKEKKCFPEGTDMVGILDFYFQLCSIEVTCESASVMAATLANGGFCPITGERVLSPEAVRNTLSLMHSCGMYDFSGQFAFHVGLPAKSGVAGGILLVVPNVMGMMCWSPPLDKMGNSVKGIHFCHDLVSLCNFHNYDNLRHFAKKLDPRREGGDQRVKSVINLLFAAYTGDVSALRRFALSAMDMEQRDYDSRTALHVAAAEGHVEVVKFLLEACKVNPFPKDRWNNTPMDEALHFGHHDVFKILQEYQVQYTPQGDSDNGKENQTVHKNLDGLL
#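 hKGA; 45 mM KH2PO4 pH 8.2 + 0.02% Tween-20; cpd via pin tool; 1 mM Gln soln; GluOx/HRP/Amplex Red; RT 30 min; fluor. t0 & final.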
# Pol eta inh = blocks human DNA polymerase eta activity. Q9Y253. recombinant Pol eta, fluorescent DNA replication assay. Potency, µM (doses to about 114 µM), for the others: top-dose activity change, negative = inhibition, usual class: inhibitors. actives 1.2% (n = 390,000). AID 588591; note: % is set by controls: 0 for no effect and ±100 for the full control effect
#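 Fluorescent replication assay: 50 nM final substrate added after a 15 min room-temperature compound preincubation with 10 nM enzyme. Signal taken at 0 min and again at 10 min.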
# Pol beta inh = DNA polymerase beta (human) inhibition | Potency, µM (series often up to 114 µM), without a hit: at the highest dose activity change, negative = inhibition, most hits filed as inhibitors | P06746 | AID 485314 | actives 1.3% (n = 340,000) | Pol beta primer extension/strand displacement, fluorescence kinetic; note: % is set by controls: 0 for no effect and ±100 for the full control effect
#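 Human Pol beta at 10 nM; strand-displacement substrate 50 nM final. Compound exposure 15 min at room temperature before start, reaction 10 min at room temperature.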
# GCN5L2 inh = blocks human GCN5L2 histone acetyltransferase; actives 0.21% (n = 390,000); Q92830; GCN5L2 HAT assay, ThioGlo1 CoA-SH fluorescence; Potency, µM (doses to about 58.9 µM), inactives show at the top dose activity change, negative = inhibition, most hits filed as inhibitors; note: % is set by controls: 0 for no effect and ±100 for the full control effect
#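 Preincubate 20nM GCN5L2 with compound 15 min, RT → add 50uM ThioGlo1 + 75uM H3(1-25) + 70uM acetyl-CoA → read fluorescence 0 and 20 min. Primary qHTS; fluorescent artifacts likely.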
# POLK inh = blocks human DNA polymerase kappa activity; Q9UBT6; actives 0.53% (n = 400,000); purified Pol kappa, fluorescent DNA synthesis assay, 10 min; Potency, µM (doses to about 107 µM), inactives show at the top dose activity, negative = inhibition, hits mostly inhibitors; note: % is set by controls: 0 for no effect and ±100 for the full control effect
#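 Fluorescent qHTS in 1536-well format: enzyme (10 nM) and compound sat 15 min at room temperature before 50 nM substrate (final) was added. Signal taken at 0 and 10 min; no-enzyme buffer wells were negative controls.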
# PGK validate = TbPGK inhibition, hit validation; shares compounds with POLK inh; TbPGK coupled GAPDH assay, Kinase-Glo luminescence; Potency, µM (series often up to 57.5 µM), for inactives: at the highest dose activity change, negative = inhibition, actives largely listed as inhibitors; actives 79% (n = 500); note: % is set by controls: 0 for no effect and ±100 for the full control effect; nearly all actives have a fitted effect of over 65% in size
# POLI cherry-pick = Human Pol iota inhibitor confirmatory assay. shares compounds with POLK inh. Pol iota primer extension, TAMRA/BHQ fluorescence. Potency, µM, usual class: inhibitors. actives 77% (n = 1,500). AID 720496
# The depositor's hits bear a star; ? = inconclusive; / = no result shown; [ ] = remark or other dose. Calls come from the whole dose curve; as a rule, active = well fitted curve in the direction sought with a large enough effect; inconclusive = small, poorly fitted or top-dose-only effect, or another doubt; inactive = no such curve, though single readings can be large; an effect the other way counts as inactive or inconclusive. Potency is the fitted concentration of half-maximal effect.
SMILES,Pol iota inh,GLS inh,Pol eta inh,Pol beta inh,GCN5L2 inh,POLK inh,PGK validate,POLI cherry-pick
Cc1cc(NC(=O)c2cncc(Br)c2)ccc1NC(=O)c1cc2ccccc2o1,?,-12.5%,50.1µM*,?,?,-11.7%,/,?
Fc1ccc(C2CC(c3ccc(F)cc3)n3ncnc3N2)cc1 (stereo not given),0.2%,0.6%,-11.0%,1.0%,-4.8%,2.0%,/,/
CN(C)C=Nc1ncc2c3ccccc3n(CCN(C)C)c2c1C#N,-21.1%,-6.1%,-7.6%,?,-4.0%,?,/,/
O=C(N/N=C/c1ccc([N+](=O)[O-])s1)c1ccncc1,?,9.9%,1.7%,-0.8%[57.1 µM],-6.3%,-18.1%,/,/
c1ccc(-c2noc(-c3ccc4c(c3)OCO4)n2)nc1,5.8%,?,-4.7%,?,-10.2%,-3.9%,5.8µM*,/
COc1ccc(N2CCN(S(=O)(=O)c3ccc4c(c3)CCCN4C(C)=O)CC2)cc1,6.9%,22.5%,-2.6%,?,-7.6%,-9.1%[60.1 µM],/,/
CC(=O)c1ccc(-c2ccc(/C=C(/Sc3n[nH]c(C)n3)C(=O)O)o2)cc1,?,?,39.8µM*,?,?,?,/,47.4*
CC(C)N1CCc2c(sc(NC(=O)C3CC3)c2-c2nc3ccccc3s2)C1,/,/,/,/,/,/,/,42.3*
CCN(CC)CCCNc1ccc2ncn3c4ccc(O)cc4c(=O)c1c23,?,23.2%,?,/,/,79.4µM*,/,42.3*
CCCC(=O)NC1=C(Cl)C(=O)c2ccccc2C1=O,6.31µM*,?,?,/,/,-5.8%,/,67*
NCCCC(N)C(=O)O (stereo not given),/,2.9%,/,/,/,/,/,/
CC(=O)N(C)C,/,/,/,/,11.1%,-2.4%[60.1 µM],/,/
CCCCn1c(N)c(-c2nc3ccccc3o2)c2c([N+](=O)[O-])nn(C)c(=O)c21,?,?,?,?,-16.9%,-11.2%,/,42.3*
O=C(CSc1nnc2scc(-c3ccc(Cl)cc3)n12)Nc1ccc(F)cc1,-6.3%,-4.4%,/,-20.6%,-4.2%,-10.6%,/,/
O=C1Nc2ccccc2C1=Nc1ccc(S(=O)(=O)Nc2nccs2)cc1,8.91µM*,103.3%,20µM*,7.1%,-1.1%,?,18.3µM*,/
O=C(O)c1ccc(-c2ccc(/C=C3\NC(=O)N(Cc4ccc(Cl)cc4)C3=O)o2)cc1Cl,1.41µM*,0.0%,1.26µM*,4.47µM*,-15.8%,4.47µM*,5.8µM*,/
COc1ccc(-c2cc3nc(C)cc(N)n3n2)cc1,40.8%,6.7%,-19.6%,0.3%,18.3%,-7.3%,9.19µM*,/
COC(=O)c1nn(-c2ccc3c(c2)CCN3C(C)=O)cc1O,44.3%,12.3%,-9.0%,-11.9%,?,-3.8%,20.6µM*,/
Cn1c(=O)c(=O)n(C)c2cc(C(=O)NCc3ccccc3Cl)ccc21,8.8%,-7.4%,/,-3.1%,-6.3%,-30.0%,/,/
O=c1nc2c(O)cccn2c2c1c(=O)[nH]c1ccccc12,?,?,?,?,?,?,/,42.3*
CN(C)c1ccc(N=Cc2ccncc2)cc1,?,/,/,/,/,-19.1%,/,/
O=C(O)CCCN1C(=O)/C(=C/c2ccc(-c3nc4ccccc4s3)o2)SC1=S,?,?,3.16µM*,12.6µM*,-15.6%,50.1µM*,?,/
NS(=O)(=O)c1cccc(NC(=O)CSc2ncnc3ccccc23)c1,17.3%,-2.0%,2.5%,0.6%,1.5%,-8.0%,/,/

# High-throughput results deposited in PubChem by National Center for Advancing Translational Sciences (NCATS).
